This passage reports outcome and AC50 results from PubChem BioAssay (EPA / NIEHS).

The term AC50 denotes the concentration at which the activity in the assay is half-maximal.

The target of test [1] is human Neurokinin, NK2 Receptor, TACR2 (gene 6865) (UniProt P21452). Put plainly: NVS_GPCR_hNK2: NovaScreen (NVS) G Protein-Coupled Receptor Assay for human Neurokinin, NK2 Receptor (AID 2283278).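 Further: actives reduce bound radioligand signal relative to DMSO baseline.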 A digest of the protocol:
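Filter-based scintillation counting measured radioligand bound to receptor extracted from CHO cells, 4 hours after compound addition. Chemicals screened first at 25 uM in duplicate, with actives retested in concentration series relative to DMSO.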

In test [2] the target is human Thromboxane A2 Receptor (TXA2), TBXA2R (gene 6915) (UniProt P21731). The experiment in a line: NVS_GPCR_hTXA2: NovaScreen (NVS) G Protein-Coupled Receptor Assay for human Thromboxane A2 Receptor (TXA2) (AID 2283282).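 Further: actives reduce bound radioligand signal relative to DMSO baseline.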 The procedure, abridged: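 Biochem binding, human platelets, cell-free; competitive radioligand displacement; 1 h; filter radiodetection. 25 uM duplicate primary, conc. series secondary; DMSO neg. ctrl.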

The target of test [3] is D(1A) dopamine receptor (Homo sapiens) (UniProt P21728). The experiment in a line: NVS_GPCR_hDRD1: NovaScreen (NVS) G Protein-Coupled Receptor Assay for human Dopamine Receptor D1 (DRD1) (AID 2283269). A digest of the protocol:
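HEK293-derived receptor preparation; radioligand competitive displacement; 1 h; filtration + scintillation counting. DMSO = negative control/baseline. Primary: 25 uM, duplicate; secondary: concentration–response for actives.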

The target of test [4] is Muscarinic acetylcholine receptor M2 (Homo sapiens) (UniProt P08172). The experiment in a line: NVS_GPCR_hM2: NovaScreen (NVS) G Protein-Coupled Receptor Assay for human Muscarinic, M2 Receptor (AID 2283273). The procedure, abridged:
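CHO-expressed human M2 receptor preparation, competitive displacement of a radioligand read by filter-based scintillation counting after 1 h. Single 25 uM duplicate screen, then concentration-response follow-up of actives; DMSO baseline.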

Test [5] addresses human Adenosine A2a Receptor (AdoRA2a), ADORA2A (gene 135) (UniProt P29274). The experiment in a line: NVS_GPCR_hAdoRA2a: NovaScreen (NVS) G Protein-Coupled Receptor Assay for human Adenosine A2a Receptor (AdoRA2a) (AID 2283256). The procedure, abridged:
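Compounds screened in duplicate at 25 uM, with actives followed up in concentration series, for displacement of a radioligand from HEK293-derived receptor protein. Bound counts read by filter scintillation at 1.5 hours, DMSO as baseline.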

Test [6] deals with human Opioid Receptor Mu (Opiate Mu), OPRM1 (gene 4988) (UniProt P35372). Put plainly: NVS_GPCR_hOpiate_mu: NovaScreen (NVS) G Protein-Coupled Receptor Assay for human Opioid Receptor Mu (Opiate Mu) (AID 2283290).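 Further: hits lower bound tracer signal versus DMSO meaning displacement of the ligand.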 A digest of the protocol:
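CHO-derived receptor protein, cell-free; radioligand displacement, filtration + scintillation counting, read at 2.5 h. DMSO = negative control/baseline. Primary: 25 uM single conc, duplicate; secondary: concentration series.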

The target of test [7] is rat Neonicotinoid receptor (NNR), Chrna7 (gene 25302) (UniProt Q05941). Put plainly: NVS_LGIC_rNNR_BungSens: NovaScreen (NVS) Ligand-Gated Ion Channel Assay for rat Neonicotinoid receptor (NNR) (AID 2283315). A digest of the protocol: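 Rat cortical membrane preparation incubated 2.5 h with tritiated or iodinated radioligand and test chemical. Bound radioactivity was filtered and counted by scintillation, and displacement was analysed against DMSO.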

For test [8], the target named is guinea pig Opioid, Kappa 1 Receptor (OpiateK), OPRK1 (gene 100135587) (UniProt P41144). Put plainly: NVS_GPCR_gOpiateK: NovaScreen (NVS) G Protein-Coupled Receptor Assay for guinea pig Opioid, Kappa 1 Receptor (OpiateK) (AID 2283252).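 Further: active means reduced radioligand binding relative to DMSO.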 A digest of the protocol:
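Radioligand binding to kappa opioid receptor in guinea pig cerebellar membranes, read by filtration and scintillation at 2 h. Compounds first tested in duplicate at 25 uM, then actives in concentration series; signal loss fitted against DMSO.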

The target in test [9] is guinea pig Leukotriene D4 Receptor (LTD4), CYSLTR1 (gene 100135514) (UniProt Q2NNR5). The experiment in a line: NVS_GPCR_gLTD4: NovaScreen (NVS) G Protein-Coupled Receptor Assay for guinea pig Leukotriene D4 Receptor (LTD4) (AID 2283248). A digest of the protocol:
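Guinea pig lung membrane preparation; bound radioligand measured by filter scintillation after 1 h, loss of signal versus DMSO marking displacement. Compounds tested at 25 uM in duplicate, hits retested to max 50 uM.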

The target in test [10] is human Adenosine A1 Receptor (AdoRA1), ADORA1 (gene 134) (UniProt P30542). The experiment in a line: NVS_GPCR_hAdoRA1: NovaScreen (NVS) G Protein-Coupled Receptor Assay for human Adenosine A1 Receptor (AdoRA1) (AID 2283254). Here is the method:
NVS_GPCR_hAdoRA1 is a biochemical, single-readout assay that uses extracted gene-proteins from Human cortical membranes in a tissue-based cell-free assay. Measurements were taken 1 hour after chemical dosing in a 96-well plate.NVS_GPCR_hAdoRA1 is one of one assay component(s) measured or calculated from the NVS_GPCR_hAdoRA1 assay. It is designed to make measurements of radioligand binding, a form of binding reporter, as detected with scintillation counting signals by Filter-based radiodetection technology.Data from the assay component NVS_GPCR_hAdoRA1 was analyzed into 1 assay endpoint. This assay endpoint, NVS_GPCR_hAdoRA1, was analyzed in the positive analysis fitting direction relative to DMSO as the negative control and baseline of activity. Using a type of binding reporter, loss-of-signal activity can be used to understand changes in the binding as they relate to the gene ADORA1. Furthermore, this assay endpoint can be referred to as a primary readout, because the performed assay has only produced 1 assay endpoint. To generalize the intended target to other relatable targets, this assay endpoint is annotated to the gpcr intended target family, where the subfamily is rhodopsin-like receptor. […]

Records with an inconclusive call do not appear. Active and inactive are the calls of the source. How the source made its calls: active means hit-call score of the fitted dose curve at least 0.9, where 1 is the maximum; inconclusive means response in the unintended direction; inactive means score below 0.9.

Sequence of guinea pig Opioid, Kappa 1 Receptor (OpiateK), OPRK1 (gene 100135587) (P41144 whole entry, looked up): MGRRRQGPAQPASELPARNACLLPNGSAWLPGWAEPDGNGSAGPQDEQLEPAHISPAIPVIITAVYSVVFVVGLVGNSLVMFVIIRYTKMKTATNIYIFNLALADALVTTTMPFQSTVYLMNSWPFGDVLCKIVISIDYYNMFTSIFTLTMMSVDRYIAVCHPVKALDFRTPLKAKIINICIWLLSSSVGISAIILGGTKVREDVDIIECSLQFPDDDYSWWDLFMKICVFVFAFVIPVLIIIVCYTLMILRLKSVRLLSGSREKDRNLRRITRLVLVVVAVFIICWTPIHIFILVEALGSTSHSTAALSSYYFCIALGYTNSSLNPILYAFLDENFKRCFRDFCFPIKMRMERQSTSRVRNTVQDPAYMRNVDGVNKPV
Sequence of human Opioid Receptor Mu (Opiate Mu), OPRM1 (gene 4988) (P35372 whole entry, looked up): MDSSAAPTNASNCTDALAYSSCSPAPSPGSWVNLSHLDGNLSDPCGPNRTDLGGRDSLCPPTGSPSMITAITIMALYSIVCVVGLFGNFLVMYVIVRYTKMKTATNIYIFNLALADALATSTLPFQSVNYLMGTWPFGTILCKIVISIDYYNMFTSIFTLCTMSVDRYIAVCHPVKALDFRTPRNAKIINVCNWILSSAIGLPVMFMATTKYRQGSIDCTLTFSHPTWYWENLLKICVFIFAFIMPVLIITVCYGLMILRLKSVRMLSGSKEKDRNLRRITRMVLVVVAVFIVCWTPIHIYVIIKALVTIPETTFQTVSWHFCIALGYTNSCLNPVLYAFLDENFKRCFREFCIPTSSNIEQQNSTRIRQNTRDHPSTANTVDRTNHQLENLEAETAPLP
Sequence of human Adenosine A2a Receptor (AdoRA2a), ADORA2A (gene 135) (P29274 whole entry, looked up): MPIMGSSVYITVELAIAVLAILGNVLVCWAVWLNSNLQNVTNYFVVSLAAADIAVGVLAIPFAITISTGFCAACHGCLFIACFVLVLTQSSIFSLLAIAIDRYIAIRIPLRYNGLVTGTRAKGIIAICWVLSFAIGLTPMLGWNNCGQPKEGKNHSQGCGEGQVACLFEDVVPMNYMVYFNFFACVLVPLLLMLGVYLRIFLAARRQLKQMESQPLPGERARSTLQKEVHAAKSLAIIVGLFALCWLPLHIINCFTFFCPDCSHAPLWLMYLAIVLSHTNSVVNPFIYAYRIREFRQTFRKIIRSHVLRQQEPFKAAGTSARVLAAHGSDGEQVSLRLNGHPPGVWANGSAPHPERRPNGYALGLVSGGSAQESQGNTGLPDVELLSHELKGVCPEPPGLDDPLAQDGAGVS
Sequence of human Neurokinin, NK2 Receptor, TACR2 (gene 6865) (P21452 whole entry, looked up): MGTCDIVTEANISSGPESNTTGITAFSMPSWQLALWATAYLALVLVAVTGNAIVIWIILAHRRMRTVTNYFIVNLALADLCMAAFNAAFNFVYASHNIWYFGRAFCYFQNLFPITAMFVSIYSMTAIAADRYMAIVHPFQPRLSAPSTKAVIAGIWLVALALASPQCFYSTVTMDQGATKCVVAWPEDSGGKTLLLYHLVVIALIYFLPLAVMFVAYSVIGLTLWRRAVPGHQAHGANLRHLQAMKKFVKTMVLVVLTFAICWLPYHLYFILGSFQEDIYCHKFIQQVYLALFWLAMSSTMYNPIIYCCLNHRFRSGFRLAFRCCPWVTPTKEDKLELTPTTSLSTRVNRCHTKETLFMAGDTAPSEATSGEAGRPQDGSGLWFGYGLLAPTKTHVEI
Sequence of D(1A) dopamine receptor (Homo sapiens) (P21728 whole entry, looked up): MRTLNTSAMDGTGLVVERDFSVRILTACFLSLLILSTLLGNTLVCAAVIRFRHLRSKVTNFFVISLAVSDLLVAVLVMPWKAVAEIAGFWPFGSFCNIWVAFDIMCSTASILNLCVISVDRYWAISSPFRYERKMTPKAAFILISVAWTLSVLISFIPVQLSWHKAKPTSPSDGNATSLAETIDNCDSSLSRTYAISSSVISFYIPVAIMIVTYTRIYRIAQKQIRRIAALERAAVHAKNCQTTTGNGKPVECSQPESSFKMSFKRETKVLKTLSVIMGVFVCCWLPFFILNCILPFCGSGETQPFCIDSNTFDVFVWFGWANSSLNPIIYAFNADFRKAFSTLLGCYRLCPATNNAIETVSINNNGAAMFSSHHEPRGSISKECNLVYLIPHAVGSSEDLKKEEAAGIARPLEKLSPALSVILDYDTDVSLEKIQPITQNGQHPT
Sequence of Muscarinic acetylcholine receptor M2 (Homo sapiens) (P08172 whole entry, looked up): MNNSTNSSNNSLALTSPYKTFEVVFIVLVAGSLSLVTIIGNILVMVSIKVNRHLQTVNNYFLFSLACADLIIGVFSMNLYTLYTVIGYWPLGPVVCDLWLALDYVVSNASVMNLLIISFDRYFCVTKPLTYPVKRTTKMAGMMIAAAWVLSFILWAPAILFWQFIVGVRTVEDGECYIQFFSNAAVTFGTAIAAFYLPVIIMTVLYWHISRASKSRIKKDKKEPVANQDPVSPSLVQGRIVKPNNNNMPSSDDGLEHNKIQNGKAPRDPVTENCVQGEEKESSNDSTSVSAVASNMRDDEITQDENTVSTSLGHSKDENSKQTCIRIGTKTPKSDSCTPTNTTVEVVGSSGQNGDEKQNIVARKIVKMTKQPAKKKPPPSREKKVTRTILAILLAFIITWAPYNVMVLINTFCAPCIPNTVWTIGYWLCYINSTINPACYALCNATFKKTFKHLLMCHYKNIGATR
Sequence of human Thromboxane A2 Receptor (TXA2), TBXA2R (gene 6915) (P21731 whole entry, looked up): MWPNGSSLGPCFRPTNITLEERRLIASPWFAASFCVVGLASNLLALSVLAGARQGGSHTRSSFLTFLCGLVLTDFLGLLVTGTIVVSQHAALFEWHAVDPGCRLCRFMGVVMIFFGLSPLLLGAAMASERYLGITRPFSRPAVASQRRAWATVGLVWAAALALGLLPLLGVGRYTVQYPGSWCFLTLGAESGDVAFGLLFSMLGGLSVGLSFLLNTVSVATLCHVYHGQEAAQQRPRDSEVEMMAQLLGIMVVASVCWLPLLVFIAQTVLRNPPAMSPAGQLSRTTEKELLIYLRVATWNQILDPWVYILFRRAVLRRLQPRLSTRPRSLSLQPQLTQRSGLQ
Sequence of guinea pig Leukotriene D4 Receptor (LTD4), CYSLTR1 (gene 100135514) (Q2NNR5 whole entry, looked up): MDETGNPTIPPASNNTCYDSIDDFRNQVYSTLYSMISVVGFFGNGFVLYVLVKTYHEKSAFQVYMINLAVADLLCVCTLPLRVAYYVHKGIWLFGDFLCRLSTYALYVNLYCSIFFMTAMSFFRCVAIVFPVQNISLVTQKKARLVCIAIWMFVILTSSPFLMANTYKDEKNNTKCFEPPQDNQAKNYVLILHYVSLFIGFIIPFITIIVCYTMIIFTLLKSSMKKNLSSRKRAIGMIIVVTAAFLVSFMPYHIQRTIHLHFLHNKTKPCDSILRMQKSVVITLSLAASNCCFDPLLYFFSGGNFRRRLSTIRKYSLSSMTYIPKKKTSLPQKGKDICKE
Sequence of rat Neonicotinoid receptor (NNR), Chrna7 (gene 25302) (Q05941 whole entry, looked up): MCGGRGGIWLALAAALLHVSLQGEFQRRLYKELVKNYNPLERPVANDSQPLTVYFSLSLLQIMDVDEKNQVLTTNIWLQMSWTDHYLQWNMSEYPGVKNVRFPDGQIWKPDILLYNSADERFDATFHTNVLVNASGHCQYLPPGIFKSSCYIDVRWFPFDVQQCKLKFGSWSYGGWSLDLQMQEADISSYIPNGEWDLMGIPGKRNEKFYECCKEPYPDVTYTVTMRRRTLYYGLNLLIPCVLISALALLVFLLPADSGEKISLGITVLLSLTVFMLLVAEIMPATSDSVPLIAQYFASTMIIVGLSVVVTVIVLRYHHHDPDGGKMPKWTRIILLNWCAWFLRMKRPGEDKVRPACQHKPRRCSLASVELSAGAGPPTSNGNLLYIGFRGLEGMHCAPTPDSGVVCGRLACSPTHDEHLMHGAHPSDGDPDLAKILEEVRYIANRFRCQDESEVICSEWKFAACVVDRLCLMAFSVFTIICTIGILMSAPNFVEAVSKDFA
Sequence of human Adenosine A1 Receptor (AdoRA1), ADORA1 (gene 134) (P30542 whole entry, looked up): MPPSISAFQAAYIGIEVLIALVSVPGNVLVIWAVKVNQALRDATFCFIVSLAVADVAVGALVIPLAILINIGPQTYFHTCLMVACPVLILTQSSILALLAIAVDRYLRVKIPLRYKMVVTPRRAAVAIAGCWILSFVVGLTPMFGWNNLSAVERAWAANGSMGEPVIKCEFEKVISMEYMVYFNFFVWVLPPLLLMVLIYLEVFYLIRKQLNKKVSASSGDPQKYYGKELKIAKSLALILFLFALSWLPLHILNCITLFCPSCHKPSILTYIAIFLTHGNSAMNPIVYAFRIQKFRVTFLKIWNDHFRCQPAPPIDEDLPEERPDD

Turning to `CN(C)C(=O)Nc1ccc(Oc2ccc(Cl)cc2)cc1`, the molecule was called inactive in [1] and in [2].

`CCC1CCCCC1`: the molecule was classed as inactive in test [3].

`CC(=O)Nc1ccc(C(=O)CCl)cc1`: the half-maximal activity concentration (AC50) in test [2] was 10.7 µM (active).

Take `CCCCN(CCCC)C(=O)N(CCCC)CCCC`: the molecule was classed as inactive in [4].

For `ClC(c1ccccc1)(c1ccccc1)c1ccccc1`, the molecule was called inactive in [5], in test [3] and in [6].

`C=CC(C)C#N` (stereo not drawn): in test [7], the molecule was called inactive.

For the molecule `CCCCOCC`, the molecule was classed as inactive in test [3].

As for `C[C@@H]1CCN(C(=O)[C@H](CCCN=C(N)N)NS(=O)(=O)c2cccc3c2NC[C@H](C)C3)[C@@H](C(=O)O)C1`, the half-maximal activity concentration (AC50) in test [3] was 17 µM (active).

Consider `CC(C)(C)CC(C)(C)c1ccc(OCCOCC[N+](C)(C)Cc2ccccc2)cc1`, for which the AC50 in [1] was 4.14 µM (active).

On to `[O-]n1ccccc1=S.[O-]n1ccccc1=S.[Zn+2]`, for which the AC50 in [1] was 9.86 µM (active); in test [6], 0.104 µM (active).

As to `Nc1ccc(Cl)c([N+](=O)[O-])c1`, in [5], the molecule was classed as inactive.

Regarding `CN(c1nccc(=O)[nH]1)C1CCN(c2nc3ccccc3n2Cc2ccc(F)cc2)CC1`, the call in test [8], in test [3] and in test [4] was inactive. Moreover, the concentration at half-maximal activity (AC50) in test [2] is 0.761 µM (active).

With `COC(=O)c1ccc([N+](=O)[O-])cc1`, the outcome in [9] and in test [2] was inactive.

Consider `CC(C)Nc1nc(N)nc(Cl)n1`, for which the AC50 in [5] was 15.6 µM (active).

With `CCC(C)=O`, the molecule was classed as inactive in [4].

For `NC(=S)NNC(N)=S`, the outcome in [1] and in [6] was inactive.

Regarding `COc1ccc(OC)c(N=Nc2c(O)ccc3ccccc23)c1`, the concentration at half-maximal activity (AC50) in test [1] is 25 µM (active).

In the case of `CCOC(=O)CN`, the call in test [3] was inactive.

With `CCCCCCCCCCCCCCCC(=O)OC/C=C(C)/C=C/C=C(C)/C=C/C1=C(C)CCCC1(C)C`, the molecule was classed as inactive in test [5] and in test [6]. The concentration at half-maximal activity (AC50) in [3] was 34.7 µM (active).

Consider `CN(C)C(=S)SC(=S)N(C)C`, for which the half-maximal activity concentration (AC50) in test [8] was 30.8 µM (active); in test [3] it was 30.8 µM (active); in test [1], 1.59 µM (active).

For `CCCCSCCCC`, in test [3], the outcome was inactive.

Take `COCCc1ccc(OCC(O)CNC(C)C)cc1` (stereo not drawn): the molecule was called inactive in [5] and in [3].

In the case of `C=C(C)C(=O)OCC(CC)(COC(=O)C(=C)C)COC(=O)C(=C)C`, the AC50 in [10] and in test [4] was 24.6 µM (active) throughout.

Take `Oc1c(Cl)cc(Cl)c(Cl)c1Cc1c(O)c(Cl)cc(Cl)c1Cl`: the values for the AC50 in [5] and in test [6] were 5.67 µM (active) and 6.76 µM (active), respectively. Further, in test [2], the result was inactive.

Regarding `CC(C)(N=C=O)c1cccc(C(C)(C)N=C=O)c1`, the concentration at half-maximal activity (AC50) in test [8] was 36.7 µM (active); in test [3], 43.7 µM (active); in test [6], 32.8 µM (active). In [1], the outcome was inactive.

Take `C=CCOC(=O)CCCCCC`: the outcome in test [3] was inactive.

Consider `O=C1c2ccccc2C(=O)c2c(O)ccc(O)c21`, for which the outcome in test [9] was inactive.

As for `CC(C)CC(C)CC(O)CC(C)C` (stereo not drawn), the call in [2] was inactive.

As for `Cc1cc(CCC(=O)OCCOCCOCCOC(=O)CCc2cc(C)c(O)c(C(C)(C)C)c2)cc(C(C)(C)C)c1O`, in test [2], the AC50 was 0.23 µM (active).

Turning to `O=C1OC[C@H](Cc2cccc(O)c2)[C@H]1Cc1cccc(O)c1`, the AC50 in test [8] is 5.5 µM (active).

As to `COc1ccc(CCN2CCC(Nc3nc4ccccc4n3Cc3ccc(F)cc3)CC2)cc1`, the result in test [8] was inactive. For the same molecule, the results for the half-maximal activity concentration (AC50) in test [4] and in [2] were 3.04 µM (active) and 0.227 µM (active), respectively.
